13 compounds from PubChem BioAssay (NCATS) can be followed below.

“And” between values parts separate entries of the source, which are not always exact repeats. Equal values may be shown once. Values without a mark were called inactive. Inconclusive results are not listed. The source made the active and inactive calls. Unless noted, calls come from the whole dose curve; as a rule, active = well fitted curve in either direction with a large enough effect (not every such curve was filed as active); inconclusive = small, poorly fitted or top-dose-only effect, or another doubt; inactive = flat fitted curve, though single readings scatter.

Assay [1] addresses Glucocorticoid receptor (Homo sapiens) (UniProt P04150). The experiment in a line: GR-GFP Redistribution (AID 450;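 active = compounds whose dose series gives a full or clear partial fitted curve of increased nuclear translocation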; note: potency is the fitted concentration of half-maximal effect). Particulars: U2OS GR-GFP nuclear translocation, laser cytometry, 2 h.
The target is the same in assay [2]. The assay is described as follows: GR-EFC Redistribution (AID 451; calls by dose curve; note: potency is the fitted concentration of half-maximal effect). Particulars: CHO-K1 GR-EFC translocation, beta-gal luminescence, 2 h. Put shortly: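 Translocation of GR-ED fusion to nuclear EA restores b-gal, read by luminescence after 1 h room-temperature detection. Engineered CHO-K1 biosensor cells, 1,000/well, exposed 2 h at 37 C to titrations up to 46 uM final.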

In assay [3] the target is Mitogen-activated protein kinase 10 (Mus musculus) (UniProt Q61831). The assay is described as follows: JNK3 AlphaScreen Assay (AID 530).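 Note: kinase came from lysate of stimulated human HepG2 cells.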 Note: potency is the fitted concentration of half-maximal effect. Particulars: JNK3 lysate, c-Jun phosphorylation; series mostly up to 25.6 µM. Put shortly:
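Compound titrations were preincubated 15 minutes at room temperature with substrate, antibody and pre-activated JNK3-containing HepG2 lysate. Reactions were started with 10 uM ATP and stopped with EDTA-containing bead buffer for AlphaScreen detection.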
Background: Alpha assays give light when donor and acceptor beads are brought close together.

In assay [4] the target is Cytochrome P450 1A2 (Homo sapiens) (UniProt P05177). The experiment in a line: p450-cyp1a2 (AID 410; calls by dose curve; note: potency is the fitted concentration of half-maximal effect). Particulars: recombinant CYP1A2, luciferin-ME demethylation, luminescence; series mostly up to 25.6 µM. Summed up: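 20nM CYP1A2 with 100uM Luciferin-ME (at Km) in 100mM KPO4; compound preincubated 10 min, NADPH regeneration added, 60 min at room temperature. Luciferin quantified by luminescence after detection reagent; normalized to 57 uM furafylline.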

The nature of assay [5]: AP1 Signaling Pathway (AID 357). As to conditions: ME-180 AP-1-bla reporter, EGF-induced, beta-lactamase ratio, 5 h; series mostly up to 17.2 µM. Put shortly: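 Read-out was the 460nm/530nm emission ratio (excitation 405nm) after CCF4 loading for 2.5 hours at room temperature. Cells carried an AP-1-driven beta-lactamase reporter, were stimulated with EC50 EGF plus compound for 5 hours, and AC50 values came from titrations.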

The nature of assay [6]: NFAT Signaling Pathway (AID 444).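 Note: carbachol stimulus at about its EC50 of 1 µM final.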 Particulars: Jurkat NFAT-bla M1, carbachol, beta-lactamase ratio, 5 h; series mostly up to 17.2 µM. Put shortly: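 Read-out: CCF4 FRET ratio (460 nm/530 nm) after 1 h RT dye loading, used for %activity and AC50 from titration series. Cells: Jurkat NFAT-β-lactamase/M1 line, treated with compound plus 1 uM carbachol for 5 h, 37 °C.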
Assay [7] is described as follows: Stat Signaling Pathway (AID 446).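 Note: ME-180 cervical cancer cells given 40 pM IL-6 alongside compound; SIE-controlled beta-lactamase reporter measured as 460/530 nm FRET emission ratio.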 As to conditions: ME-180 SIE beta-lactamase reporter, IL-6 stimulated, 5 h; series mostly up to 17.2 µM. Put shortly: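 ME-180 SIE-bla cells; overnight plating; cpd + IL-6 40 pM, 5 h, 37 C; LiveBLAzer 2.5 h RT; 460/530 nm emission ratio. Normalized to 300 pM IL-6 and 125 nM JAK inhibitor controls.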

Glucocorticoid receptor (Homo sapiens), sequence (P04150 whole entry, looked up, the tested form may be a part): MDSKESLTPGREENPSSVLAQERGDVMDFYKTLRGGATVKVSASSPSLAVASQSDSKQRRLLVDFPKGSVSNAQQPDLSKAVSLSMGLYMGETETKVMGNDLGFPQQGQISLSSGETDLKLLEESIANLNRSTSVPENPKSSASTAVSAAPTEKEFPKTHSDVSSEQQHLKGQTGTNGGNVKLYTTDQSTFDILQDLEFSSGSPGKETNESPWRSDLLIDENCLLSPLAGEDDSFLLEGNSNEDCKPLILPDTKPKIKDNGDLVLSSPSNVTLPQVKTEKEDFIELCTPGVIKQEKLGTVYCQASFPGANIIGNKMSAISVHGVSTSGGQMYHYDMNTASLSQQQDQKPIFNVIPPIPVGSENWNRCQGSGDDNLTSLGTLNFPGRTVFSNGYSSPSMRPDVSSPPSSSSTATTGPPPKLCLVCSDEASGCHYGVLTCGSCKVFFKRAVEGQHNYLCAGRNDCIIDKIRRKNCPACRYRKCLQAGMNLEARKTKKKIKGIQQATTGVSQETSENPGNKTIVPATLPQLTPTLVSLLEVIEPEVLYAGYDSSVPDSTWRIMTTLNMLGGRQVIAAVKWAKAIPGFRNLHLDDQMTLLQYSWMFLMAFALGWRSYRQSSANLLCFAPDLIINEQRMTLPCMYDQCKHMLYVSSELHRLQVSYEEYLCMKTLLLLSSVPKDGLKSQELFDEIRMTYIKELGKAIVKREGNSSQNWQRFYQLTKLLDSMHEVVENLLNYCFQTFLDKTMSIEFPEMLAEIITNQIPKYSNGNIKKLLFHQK
Cytochrome P450 1A2 (Homo sapiens), sequence (P05177 whole entry, looked up): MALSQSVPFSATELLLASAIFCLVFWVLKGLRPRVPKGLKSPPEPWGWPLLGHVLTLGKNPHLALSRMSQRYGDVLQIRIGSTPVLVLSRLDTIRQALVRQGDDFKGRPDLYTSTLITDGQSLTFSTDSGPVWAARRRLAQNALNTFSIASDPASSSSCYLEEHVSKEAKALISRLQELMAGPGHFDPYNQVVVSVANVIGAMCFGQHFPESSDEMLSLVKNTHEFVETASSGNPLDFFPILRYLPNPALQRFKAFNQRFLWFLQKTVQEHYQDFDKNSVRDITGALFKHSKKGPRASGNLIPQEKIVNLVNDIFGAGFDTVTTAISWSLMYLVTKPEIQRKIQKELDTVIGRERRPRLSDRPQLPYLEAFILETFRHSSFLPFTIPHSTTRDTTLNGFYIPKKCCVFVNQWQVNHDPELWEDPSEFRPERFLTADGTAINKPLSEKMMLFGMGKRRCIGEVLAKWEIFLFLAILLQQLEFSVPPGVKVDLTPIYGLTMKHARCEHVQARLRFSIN

In the case of `COc1ccc(CCN(C)CCCOc2ccc(S(=O)(=O)c3[nH]c4ccccc4c3C(C)C)cc2)cc1OC`, the Potency in assay [1] and in assay [2] was more than 46 µM each time.

With `CCCCC(C=O)NC(=O)C(CC(C)C)NC(=O)OCc1ccccc1` (stereo not drawn), the Potency in assay [1] and in assay [2] was more than 46 µM in each case. Moreover, the Potency entry in assay [3] is “inactive”.

On to `COc1nccc(-c2c(-c3ccc(F)cc3)ncn2C2CCC(O)CC2)n1` (stereo not drawn), for which the Potency in assay [1] and in assay [2] was more than 46 µM in each case.

Take `Clc1ccc(COC(Cn2ccnc2)c2ccc(Cl)cc2Cl)c(Cl)c1` (stereo not drawn): the Potency in assay [4] was 1.26 µM (active); in assay [2] it was more than 20.6 µM. For the same compound, the Potency result in assay [3] was “inactive”.

As to `NCC1CCC(C(=O)O)CC1` (stereo not drawn), the result in assay [5], in assay [6] and in assay [7] was inactive. Besides, the Potency entry in assay [4] and in assay [3] was “inactive” throughout.

Regarding `CCC(=C(CC)c1ccc(O)cc1)c1ccc(O)cc1`, the Potency is 15.8 µM (active) in assay [4], more than 20.6 µM in assay [1] and more than 20.6 µM in assay [2]. Besides, the Potency entry in assay [3] was “inactive”.

Regarding `O=c1cc(-c2ccc(O)c(O)c2)oc2cc(O)cc(O)c12`, the Potency in assay [1] was > 20.6 µM and > 46 µM; in assay [2], > 20.6 µM and > 46 µM; in assay [3] it was 6.31 µM (active).

As for `C=C1c2cccc(O)c2C(O)=C2C(=O)[C@@]3(O)C(O)=C(C(N)=O)C(=O)[C@@H](N(C)C)[C@@H]3[C@@H](O)[C@H]12`, the outcome in assay [5], in assay [6] and in assay [7] was inactive. The Potency entry in assay [4] and in assay [3] was “inactive” in each case. The Potency in assay [1] and in assay [2] was more than 20.6 µM throughout.

On to `NS(=O)(=O)c1cc(Cl)c(Cl)c(S(N)(=O)=O)c1`, for which the outcome in assay [5], in assay [6] and in assay [7] was inactive. The Potency entry in assay [4] and in assay [3] was “inactive” each time. Further, the Potency in assay [1] and in assay [2] was more than 20.6 µM in each case.

Regarding `CN(C)CCN(Cc1ccc(Cl)cc1)c1ccccn1`, the Potency is 12.6 µM (active) in assay [4], more than 20.6 µM in assay [1] and more than 20.6 µM in assay [2]. Besides, the compound was called inactive in assay [7]. Besides, in assay [3], the Potency entry is “inactive”.

Consider `Cc1cc(NC(=O)Nc2ccc(N(C)C)cc2)c2cc(F)cc(F)c2n1`, for which the results for the Potency in assay [4], in assay [1] and in assay [2] were 0.126 µM (active), more than 46 µM and more than 46 µM, respectively.

Consider `CC1C(=O)OC2C(O)C34C5CC(C(C)(C)C)C36C(OC(=O)C6O)OC4(C(=O)O5)C12O` (stereo not drawn), for which the Potency in assay [1] and in assay [2] was more than 46 µM each time. In addition, the Potency result in assay [3] is “inactive”.

In the case of `Cc1cc2nc3c(=O)[nH]c(=O)nc-3n(CC(O)C(O)C(O)CO)c2cc1C` (stereo not drawn), the outcome in assay [5], in assay [6] and in assay [7] was inactive. Further, the Potency in assay [1] was more than 20.6 µM; in assay [2], > 20.6 µM and > 46 µM. The Potency entry in assay [3] is “inactive”.
